Experimental data from PubChem BioAssay.
Calls of active or inactive are those of the source.

Assays:
Albumin (Bos taurus) = Albumin (Bos taurus) (UniProt P02769); test: bovine serum albumin binders on microarray, profiling panel, artefact control for SMM control protein annotation, biochemical, small-molecule microarray, Alexa647 label, 635/667 nm fluorescence (AID 1118); settings: BSA-A647 binding, fluorescence 635 nm, higher = more signal;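 further: score merges 667 nm emission intensity and signal-to-noise per printed compound spot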
Albumin (Bos taurus), sequence (P02769 whole entry, looked up): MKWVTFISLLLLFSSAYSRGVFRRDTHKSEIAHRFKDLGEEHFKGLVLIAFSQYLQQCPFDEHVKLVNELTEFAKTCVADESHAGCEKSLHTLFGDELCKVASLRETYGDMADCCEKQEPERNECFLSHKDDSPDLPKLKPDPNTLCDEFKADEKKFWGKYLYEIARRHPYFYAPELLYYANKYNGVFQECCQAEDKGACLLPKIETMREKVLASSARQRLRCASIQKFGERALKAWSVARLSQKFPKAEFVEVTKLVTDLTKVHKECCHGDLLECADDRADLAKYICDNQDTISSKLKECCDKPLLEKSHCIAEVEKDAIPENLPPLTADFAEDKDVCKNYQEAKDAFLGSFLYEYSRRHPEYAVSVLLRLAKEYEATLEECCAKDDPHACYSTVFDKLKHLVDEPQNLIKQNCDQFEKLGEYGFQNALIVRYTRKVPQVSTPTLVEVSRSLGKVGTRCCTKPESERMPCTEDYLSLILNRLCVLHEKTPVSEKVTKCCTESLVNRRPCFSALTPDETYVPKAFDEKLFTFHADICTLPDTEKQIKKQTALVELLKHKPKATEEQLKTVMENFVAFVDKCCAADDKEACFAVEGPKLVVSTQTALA

[1] = small-molecule microarray binders of probe aXIP, primary screen, biochemical, NeuroSMM set, 635/667 nm fluorescence (AID 1119); settings: higher = more signal, called active from +8 up or from −8 down;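 further: probe is the protein aXip251-270 applied at 1 µg/mL to compound-printed slides; binding of probe to printed compounds measured as 667 nm fluorescence plus signal to noise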
[2] = small-molecule binders of probe aNOTCH3, primary screen, biochemical, small-molecule microarray, 635/667 nm fluorescence (AID 1120); settings: higher = more signal;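 further: probe is a biotin-tagged antibody raised against NOTCH3 rather than NOTCH3 protein; score merges spot fluorescence near 667 nm with spot signal to noise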
[3] = small-molecule binders of probe aNOTCH2, primary screen, biochemical, small-molecule microarray, 635/667 nm fluorescence (AID 1121); settings: higher = more signal;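 further: score merges feature fluorescence read at 667 nm with its signal to noise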
[4] = molecular target: Carbonic anhydrase 2 (Homo sapiens) (UniProt P00918); test: CAII small-molecule binders, profiling panel, biochemical, small-molecule microarray, Alexa647-labelled CAII (AID 1122); settings: CAII-A647 binding fluorescence, higher = more signal
[5] = COS7 lysate on small-molecule microarray, probe aHis, 635 nm (AID 1123); settings: COS7 cell lysate, fluorescence, higher = more signal;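 further: z-score combines 667nm fluorescence intensity with signal-to-noise per printed compound spot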
[6] = compound binding in COS7 lysate, probe aLAP1, primary screen, cell lysate, small-molecule microarray (AID 1124); settings: probe aLAP1, fluorescence, higher = more signal;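 further: lysate comes from COS7 cells expressing LAP1 and is applied at 0.3 µg/mL; score merges spot fluorescence near 667 nm with signal-to-noise over triplicate slides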
Sam68 (KHDRBS1) = test: Sam68 small-molecule binders, primary screen, biochemical, small-molecule microarray, 635 nm fluorescence (AID 1125); settings: small-molecule microarray binding, higher = more signal;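 further: score merges 667 nm channel intensity with signal to noise over triplicate slides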
[7] = tested on: Chordin-like protein 2 (CHRDL2); test: CHRDL2 small-molecule binders, primary screen, biochemical, small-molecule microarray, 635 nm fluorescence (AID 1126); settings: small-molecule microarray binding, fluorescence 635 nm; higher = more signal;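 further: printed compound slides probed with Chrdl2 protein at 4 µg/mL for 1 h at 4 C; score merges 667 nm emission intensity with signal to noise over three replicate slides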
[8] = molecular target: Concanavalin-A (Canavalia ensiformis) (UniProt P02866); test: ConA small-molecule binders, primary screen, artefact control for SMM control protein annotation, biochemical, small-molecule microarray, Alexa647 label, 635 nm (AID 1127); settings: ConA-A647 binding fluorescence, higher = more signal;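 further: z combines 667 nm emission intensity with signal-to-noise across three replicate slides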
Concanavalin-A (Canavalia ensiformis), sequence (P02866 whole entry, looked up): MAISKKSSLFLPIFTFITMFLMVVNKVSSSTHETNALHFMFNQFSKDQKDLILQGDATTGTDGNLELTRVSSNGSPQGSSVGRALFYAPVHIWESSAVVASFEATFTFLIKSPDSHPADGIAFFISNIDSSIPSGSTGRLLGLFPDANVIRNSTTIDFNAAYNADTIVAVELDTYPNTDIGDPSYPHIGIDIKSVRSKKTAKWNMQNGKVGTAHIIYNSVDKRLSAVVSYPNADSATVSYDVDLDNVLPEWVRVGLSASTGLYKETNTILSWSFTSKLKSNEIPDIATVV

| Structure (SMILES) | composite z-score (Albumin (Bos taurus)) | composite Z-score [1] | composite z-score [2] | composite z-score [3] | composite z-score [4] | composite z-score [5] | composite z-score [6] | composite z-score (Sam68 (KHDRBS1)) | composite z-score [7] | composite z-score [8] |
| --- | --- | --- | --- | --- | --- | --- | --- | --- | --- | --- |
| COCCCNC(=O)[C@]1(CCS(=O)(=O)c2ccccc2)N=C(c2ccc(OCCCO)cc2)O[C@@H]1c1ccccc1 | 0.88 | -0.263 (inactive) | 0.558 | 0.284 | 0.751 | 2.99 | 1.75 | 1.3 | 0.0923 | 1.1 |
| COC(=O)[C@@]1(Cc2ccccc2)[C@H]2c3cc(C(=O)N4CCCC4)n(Cc4ccc(OC(F)(F)F)cc4)c3C[C@H]2CN1C(=O)c1ccccc1 | 0.963 | -0.56 (inactive) | 0.772 | 0.509 | 0.461 | 2.44 | 0.498 | 1.31 | -0.488 | 1.16 |
| [N-]=[N+]=NCc1ccccc1C[C@]1(C(=O)NCCN2CCOCC2)N=C(c2ccc(OCCCO)cc2)O[C@H]1c1ccccc1 | 0.528 | 0.356 (inactive) | 0.408 | -0.126 | 0.668 | 1.78 | 0.488 | 1.3 | -1.03 | 0.885 |
| CC(C)C[C@@H]1NC(=O)[C@@H]2C[C@H](C(=O)NCc3ccc(F)cc3)[C@H](c3ccc(O)cc3)N2C1=O | -0.674 | 0.63 (inactive) | -0.222 | -0.126 | 0.47 | 2.61 | 0.38 | 0.425 | 0.448 | 1.18 |
| C/C=C/[C@@H](CCn1cc([C@H](O)c2ccccc2)nn1)[Si](C)(C)c1ccc(OC)cc1 | -0.91 | 2.17 (inactive) | -0.367 | -0.195 | -0.105 | 1.15 | 0.614 | -0.123 | 0.0697 | -0.333 |
| [N-]=[N+]=NCc1ccccc1C[C@]1(C(=O)NCCN2CCOCC2)COC(c2ccc(OCCCO)cc2)=N1 | 0.854 | 0.689 (inactive) | 0.116 | -0.106 | 0.353 | 2.31 | 1.47 | 1.29 | -0.519 | 0.0927 |
| COc1ccc(C#Cc2ccc3c(c2)[C@]2(C(=O)N3)[C@H](C(N)=O)[C@H]3C(=O)O[C@H](c4ccccc4)[C@H](c4ccccc4)N3[C@@H]2c2ccc(O)cc2)cc1 | 0.49 | 0.312 (inactive) | -0.0947 | -0.148 | 0.414 | 2.27 | 0.211 | 0.902 | -0.0806 | 0.985 |
| COC(=O)c1ccc(OC)c(/C=C\CC(CCc2ccccc2)OC(C)=O)c1 (stereo not given) | 0.804 | -0.376 (inactive) | -0.272 | -0.196 | 0.557 | -0.14 | 0.275 | -0.0896 | 0.204 | 0.0426 |
